# According to PubChem BioAssay (EPA / NIEHS):
# Values joined by “and” are separate entries in the source; they are usually repeats but may differ in a detail not shown here. Equal entries are not always repeated. Records with an inconclusive call do not appear. A structure can be active in one record and inactive in another. Active and inactive are the calls of the source. How the source made its calls: active means hit-call score of the fitted dose curve at least 0.9, where 1 is the maximum; inconclusive means response in the unintended direction; inactive means score below 0.9.
# How the values were obtained:
# [1] = biological target: rat Thyrotropin Releasing Hormone Receptor (TRH), Trhr (gene 25570) (UniProt Q01717); experiment: NVS_GPCR_rTRH: NovaScreen (NVS) G Protein-Coupled Receptor Assay for rat Thyrotropin Releasing Hormone Receptor (TRH) (AID 2283329);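 further: hit means lower bound tracer signal versus DMSO baseline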
# Chain of rat Thyrotropin Releasing Hormone Receptor (TRH), Trhr (gene 25570) (Q01717 whole entry, looked up): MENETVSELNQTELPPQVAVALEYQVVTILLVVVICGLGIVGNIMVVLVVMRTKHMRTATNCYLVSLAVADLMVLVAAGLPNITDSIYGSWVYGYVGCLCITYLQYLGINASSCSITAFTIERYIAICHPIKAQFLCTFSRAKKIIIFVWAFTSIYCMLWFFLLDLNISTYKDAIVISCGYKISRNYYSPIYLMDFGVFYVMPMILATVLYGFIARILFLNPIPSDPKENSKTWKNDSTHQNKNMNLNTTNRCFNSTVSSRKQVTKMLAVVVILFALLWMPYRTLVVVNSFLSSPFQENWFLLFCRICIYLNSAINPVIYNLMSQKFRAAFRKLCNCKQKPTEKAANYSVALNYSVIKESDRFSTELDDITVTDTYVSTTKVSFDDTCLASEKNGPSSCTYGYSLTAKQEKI
# How it was run: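 Competitive radioligand binding on rat forebrain membrane preparations, with filtration and scintillation readout after 4 h. Primary testing in duplicate at 25 uM; actives confirmed in concentration-response. DMSO defined baseline.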
# [2] = biological target: Estrogen receptor (Homo sapiens) (UniProt P03372); experiment: OT_ER_ERaERa_1440: Odyssey Thera (OT) 24-hour HEK293T Protein-Complementation Assay for Estrogen Receptor-alpha/-alpha Homodimer (AID 2283349);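 further: hits raise fluorescence above DMSO for agonists and antagonists alike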
# Chain of Estrogen receptor (Homo sapiens) (P03372 whole entry, looked up, the tested form may be a part): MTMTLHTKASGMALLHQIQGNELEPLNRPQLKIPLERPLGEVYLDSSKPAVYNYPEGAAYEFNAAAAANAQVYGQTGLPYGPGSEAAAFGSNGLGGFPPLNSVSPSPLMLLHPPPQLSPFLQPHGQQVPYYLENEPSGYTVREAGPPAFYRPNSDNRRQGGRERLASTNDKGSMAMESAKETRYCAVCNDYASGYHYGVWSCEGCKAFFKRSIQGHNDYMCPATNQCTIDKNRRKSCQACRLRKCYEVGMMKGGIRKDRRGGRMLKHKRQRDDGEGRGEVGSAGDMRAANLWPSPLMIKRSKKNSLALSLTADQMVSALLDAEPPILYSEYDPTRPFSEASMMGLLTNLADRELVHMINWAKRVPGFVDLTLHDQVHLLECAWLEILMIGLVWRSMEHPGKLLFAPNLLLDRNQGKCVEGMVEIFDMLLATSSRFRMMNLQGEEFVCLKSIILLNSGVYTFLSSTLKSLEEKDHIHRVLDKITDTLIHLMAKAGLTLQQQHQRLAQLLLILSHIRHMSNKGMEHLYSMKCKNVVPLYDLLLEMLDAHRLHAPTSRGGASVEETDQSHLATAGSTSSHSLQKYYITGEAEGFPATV
# How it was run: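 Cells (HEK293T) carrying the fragment-tagged ERα LBD (aa 310-547) pair are treated with chemical for 24 hours. Nuclear and/or cytoplasmic fluorescence is then quantified on a laser scanning cytometer. Activity is scored as signal gain against DMSO.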
# [3] = biological target: Estrogen receptor (Homo sapiens) (UniProt P03372); experiment: OT_ER_ERaERa_0480: Odyssey Thera (OT) 8-hour HEK293T Protein-Complementation Assay for Estrogen Receptor-alpha/-alpha Homodimer (AID 2283351);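 further: rise in fluorescence from reassembled reporter fragments on ERα LBD homodimer in nucleus or whole cell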
# How it was run: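 Measures ERα LBD (aa 310-547) homodimer complementation in stably transfected HEK293T at 8 h post-dose, with fluorescence intensity quantified on a laser scanning cytometer relative to DMSO controls.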
# [4] = biological target: Androgen Receptor/SRC-1 Co-activator, AR (gene 367) (UniProt P10275); experiment: OT_AR_ARSRC1_0960: Odyssey Thera (OT) 16-hour HEK293T Protein-Complementation Assay for Androgen Receptor/SRC-1 Co-activator (AID 2283353);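 further: actives raise the signal above DMSO so potency reflects increased AR and SRC-1 complex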
# Chain of Androgen Receptor/SRC-1 Co-activator, AR (gene 367) (P10275 whole entry, looked up, the tested form may be a part): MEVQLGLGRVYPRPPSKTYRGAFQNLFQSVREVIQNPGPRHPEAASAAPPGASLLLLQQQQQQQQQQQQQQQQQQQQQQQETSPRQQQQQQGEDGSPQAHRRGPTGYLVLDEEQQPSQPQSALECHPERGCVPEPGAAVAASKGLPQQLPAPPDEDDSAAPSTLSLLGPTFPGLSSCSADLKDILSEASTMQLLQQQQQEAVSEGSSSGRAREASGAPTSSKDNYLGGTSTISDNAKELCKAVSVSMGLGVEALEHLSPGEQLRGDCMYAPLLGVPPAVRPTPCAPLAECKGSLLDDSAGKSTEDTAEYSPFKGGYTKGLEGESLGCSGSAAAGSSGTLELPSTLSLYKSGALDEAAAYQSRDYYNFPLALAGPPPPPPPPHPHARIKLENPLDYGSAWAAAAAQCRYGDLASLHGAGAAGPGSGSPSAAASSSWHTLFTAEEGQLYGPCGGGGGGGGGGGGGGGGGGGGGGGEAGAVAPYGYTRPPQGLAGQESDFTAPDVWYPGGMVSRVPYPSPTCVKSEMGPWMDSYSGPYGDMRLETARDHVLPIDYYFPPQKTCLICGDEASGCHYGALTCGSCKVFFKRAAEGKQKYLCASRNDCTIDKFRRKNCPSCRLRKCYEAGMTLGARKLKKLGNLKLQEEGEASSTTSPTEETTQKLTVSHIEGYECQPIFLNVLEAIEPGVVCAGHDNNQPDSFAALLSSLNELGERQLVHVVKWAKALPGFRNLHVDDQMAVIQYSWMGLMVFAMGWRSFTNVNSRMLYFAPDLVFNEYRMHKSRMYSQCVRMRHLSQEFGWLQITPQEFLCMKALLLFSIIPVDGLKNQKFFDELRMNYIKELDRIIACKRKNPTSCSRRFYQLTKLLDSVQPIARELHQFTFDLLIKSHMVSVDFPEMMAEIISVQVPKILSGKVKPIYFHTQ
# How it was run: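 Sixteen-hour cell assay: Venus halves fused to AR and SRC-1 in HEK293T report binding. Images at 488/635 nm give an N/C ratio in the 488 nm channel over ≥400 cells, analysed as signal increase over DMSO.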
# [5] = NVS_IC_rCaBTZCHL: NovaScreen (NVS) Ion Channel Assay for Calcium Channel, Type L, Benzothiazepine Site (CaBTZCHL) (AID 2283337)
# How it was run: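 Benzothiazepine-site binding was assessed in a tissue-derived, cell-free rat cortical membrane system. After 1.5 h exposure, radioactivity retained on filters was quantified by scintillation; positive and negative controls accompanied every plate.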
# [6] = biological target: Estrogen receptor (Homo sapiens) (UniProt P03372); experiment: NVS_NR_hER: NovaScreen (NVS) Nuclear Receptor Binding Assay for human Estrogen Receptor (ER) (AID 2283348)
# How it was run: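 MCF7-derived receptor extract, radiolabelled ligand, competitive displacement. Read: scintillation counts at 18 h. DMSO = negative control/baseline. Primary 25 uM duplicate; follow-up concentration–response.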
# [7] = biological target: Estrogen receptor (Homo sapiens) + Estrogen receptor beta (Homo sapiens) (UniProt P03372+Q92731); experiment: OT_ER_ERaERb_0480: Odyssey Thera (OT) 8-hour HEK293T Protein-Complementation Assay for Estrogen Receptor-alpha/-beta Heterodimer (AID 2283352)
# Chain of Estrogen receptor (Homo sapiens) + Estrogen receptor beta (Homo sapiens) (P03372 whole entry, looked up, the tested form may be a part): as the sequence (P03372 whole entry, looked up, the tested form may be a part) above
# Chain of Estrogen receptor (Homo sapiens) + Estrogen receptor beta (Homo sapiens) (Q92731 whole entry, looked up, the tested form may be a part): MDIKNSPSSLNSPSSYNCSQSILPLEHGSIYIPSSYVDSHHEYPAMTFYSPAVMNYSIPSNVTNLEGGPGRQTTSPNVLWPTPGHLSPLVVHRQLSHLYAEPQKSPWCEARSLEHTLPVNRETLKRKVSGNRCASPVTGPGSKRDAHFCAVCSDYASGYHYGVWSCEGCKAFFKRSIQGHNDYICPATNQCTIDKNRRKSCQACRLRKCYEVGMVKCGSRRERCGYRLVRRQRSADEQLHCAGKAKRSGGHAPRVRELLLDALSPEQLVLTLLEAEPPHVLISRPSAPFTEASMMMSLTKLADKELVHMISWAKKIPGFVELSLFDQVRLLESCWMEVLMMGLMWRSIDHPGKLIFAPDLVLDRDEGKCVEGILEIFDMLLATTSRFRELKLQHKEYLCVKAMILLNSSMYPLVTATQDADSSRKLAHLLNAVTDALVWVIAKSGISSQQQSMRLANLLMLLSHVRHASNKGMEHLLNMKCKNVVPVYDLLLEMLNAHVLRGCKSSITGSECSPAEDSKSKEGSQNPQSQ
# How it was run: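 Fluorescence increase from reconstituted reporter fragments, quantified by laser scanning cytometer, reflects ER-alpha/ER-beta heterodimer formation in human HEK293T cells. Exposure 8 h; positive-direction fitting against DMSO vehicle.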
# [8] = biological target: human Peripheral-type Benzodiazepine Receptor (PBR), TSPO (gene 706) (UniProt P30536); experiment: NVS_MP_hPBR: NovaScreen (NVS) Membrane Protein Assay for human Peripheral-type Benzodiazepine Receptor (PBR) (AID 2283331);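 further: hits reduce radioligand binding relative to DMSO baseline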
# Chain of human Peripheral-type Benzodiazepine Receptor (PBR), TSPO (gene 706) (P30536 whole entry, looked up): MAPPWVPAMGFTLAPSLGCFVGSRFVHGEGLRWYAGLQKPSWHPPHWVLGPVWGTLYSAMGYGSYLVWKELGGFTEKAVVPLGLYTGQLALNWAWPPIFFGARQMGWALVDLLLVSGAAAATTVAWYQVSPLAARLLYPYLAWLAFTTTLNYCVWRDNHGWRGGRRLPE
# How it was run: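 Cell-free radioligand displacement, human colonic membranes, 1 h exposure. Filter radiodetection read-out. Single-concentration duplicates (25 uM), then concentration-response for actives; DMSO negative control.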
# [9] = biological target: rat Peripheral-type Benzodiazepine Receptor (PBR), Tspo (gene 24230) (UniProt P16257); experiment: NVS_MP_rPBR: NovaScreen (NVS) Membrane Protein Assay for rat Peripheral-type Benzodiazepine Receptor (PBR) (AID 2283335)
# Chain of rat Peripheral-type Benzodiazepine Receptor (PBR), Tspo (gene 24230) (P16257 whole entry, looked up): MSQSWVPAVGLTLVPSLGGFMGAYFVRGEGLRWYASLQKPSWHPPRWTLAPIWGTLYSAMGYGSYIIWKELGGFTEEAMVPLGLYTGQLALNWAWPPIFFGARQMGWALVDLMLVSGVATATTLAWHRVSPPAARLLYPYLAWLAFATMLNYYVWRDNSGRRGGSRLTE
# How it was run: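 Single-concentration duplicate screening at 25 uM preceded concentration-series retesting of actives. Binding of a specific radioligand to rat kidney membrane PBR was read by filtration radiodetection after 1 h, with plate-wise positive and negative controls.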
# [10] = biological target: rat Opioid Receptor, Non-selective Binding, Oprm1 (gene 25601) (UniProt P33535); experiment: NVS_GPCR_rOpiate_NonSelective: NovaScreen (NVS) G Protein-Coupled Receptor Assay for rat Opioid Receptor, Non-selective Binding (AID 2283318)
# Chain of rat Opioid Receptor, Non-selective Binding, Oprm1 (gene 25601) (P33535 whole entry, looked up): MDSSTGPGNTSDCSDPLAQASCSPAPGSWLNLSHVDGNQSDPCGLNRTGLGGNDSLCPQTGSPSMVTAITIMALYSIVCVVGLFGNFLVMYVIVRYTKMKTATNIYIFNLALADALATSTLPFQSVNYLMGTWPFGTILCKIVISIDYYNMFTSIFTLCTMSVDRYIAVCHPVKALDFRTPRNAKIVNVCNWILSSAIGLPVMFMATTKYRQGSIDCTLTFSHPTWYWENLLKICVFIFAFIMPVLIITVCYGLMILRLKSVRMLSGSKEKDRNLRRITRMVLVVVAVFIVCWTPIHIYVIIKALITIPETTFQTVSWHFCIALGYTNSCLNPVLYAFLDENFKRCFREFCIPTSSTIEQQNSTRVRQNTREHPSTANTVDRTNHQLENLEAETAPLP
# How it was run: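 Filter-based radioligand displacement using rat forebrain membrane preparations, measured 1.5 h post-dosing. Single-concentration duplicate screen at 25 uM, follow-up in concentration series; activity taken as signal loss relative to DMSO.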
# [11] = biological target: Sodium channel protein type 1 subunit alpha (Rattus norvegicus) (UniProt P04774); experiment: NVS_IC_rNaCh_site2: NovaScreen (NVS) Ion Channel Assay for rat Sodium Channel, Site 2 (NaCh) (AID 2283322);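 further: hit means loss of radioligand binding signal relative to DMSO so AC50 marks displacement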
# How it was run: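 Initial duplicate single-point testing at 25 uM, followed by concentration-response runs for actives. Binding of radioligand to rat forebrain membranes quantified after 1 h via filter-based radiodetection.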
# [12] = biological target: bovine Gamma-Aminobutyric Acid Type A Receptor Agonist (GABAR Agonist), GABRA1 (gene 780973) (UniProt P08219); experiment: NVS_LGIC_bGABAR_Agonist: NovaScreen (NVS) Ligand-Gated Ion Channel Assay for bovine Gamma-Aminobutyric Acid Type A Receptor Agonist (GABAR Agonist) (AID 2283338)
# Chain of bovine Gamma-Aminobutyric Acid Type A Receptor Agonist (GABAR Agonist), GABRA1 (gene 780973) (P08219 whole entry, looked up): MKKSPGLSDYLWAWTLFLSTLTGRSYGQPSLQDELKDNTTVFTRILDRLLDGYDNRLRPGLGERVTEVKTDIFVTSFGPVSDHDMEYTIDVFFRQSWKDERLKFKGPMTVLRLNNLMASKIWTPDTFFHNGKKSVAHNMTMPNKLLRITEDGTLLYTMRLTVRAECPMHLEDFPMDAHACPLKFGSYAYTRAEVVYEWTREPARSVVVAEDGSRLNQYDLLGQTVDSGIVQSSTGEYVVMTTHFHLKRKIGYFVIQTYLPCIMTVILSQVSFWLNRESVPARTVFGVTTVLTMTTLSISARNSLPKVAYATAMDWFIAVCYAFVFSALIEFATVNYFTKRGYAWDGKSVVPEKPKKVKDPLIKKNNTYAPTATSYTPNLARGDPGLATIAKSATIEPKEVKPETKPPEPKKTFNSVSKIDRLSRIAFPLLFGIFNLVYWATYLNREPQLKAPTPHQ
# How it was run: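 Radioligand binding to bovine cerebellar membranes in agonist format, read by filter-based scintillation counting after 1 h. Primary screen in duplicate at 25 uM, with actives followed in concentration series. Gain of signal versus DMSO.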
# [13] = test system: guinea pig Histamine Receptor (H2), gene 100729734; experiment: NVS_GPCR_gH2: NovaScreen (NVS) G Protein-Coupled Receptor Assay for guinea pig Histamine Receptor (H2) (AID 2283342)
# How it was run: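 Guinea pig striatal membrane preparation with specific radioligand; bound counts measured by filtration and scintillation 1 h post-dosing, DMSO as baseline. Chemicals passing a 25 uM duplicate screen were titrated to a 50 uM maximum.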
# [14] = biological target: chimpanzee Androgen Receptor (AR), AR (gene 747460) (UniProt O97775); experiment: NVS_NR_cAR: NovaScreen (NVS) Nuclear Receptor Binding Assay for chimpanzee Androgen Receptor (AR) (AID 2283346);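 further: radioligand displacement from AR measured by scintillation counting in a cell-free assay; a loss of bound radioligand signal versus DMSO counts as binding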
# Chain of chimpanzee Androgen Receptor (AR), AR (gene 747460) (O97775 whole entry, looked up): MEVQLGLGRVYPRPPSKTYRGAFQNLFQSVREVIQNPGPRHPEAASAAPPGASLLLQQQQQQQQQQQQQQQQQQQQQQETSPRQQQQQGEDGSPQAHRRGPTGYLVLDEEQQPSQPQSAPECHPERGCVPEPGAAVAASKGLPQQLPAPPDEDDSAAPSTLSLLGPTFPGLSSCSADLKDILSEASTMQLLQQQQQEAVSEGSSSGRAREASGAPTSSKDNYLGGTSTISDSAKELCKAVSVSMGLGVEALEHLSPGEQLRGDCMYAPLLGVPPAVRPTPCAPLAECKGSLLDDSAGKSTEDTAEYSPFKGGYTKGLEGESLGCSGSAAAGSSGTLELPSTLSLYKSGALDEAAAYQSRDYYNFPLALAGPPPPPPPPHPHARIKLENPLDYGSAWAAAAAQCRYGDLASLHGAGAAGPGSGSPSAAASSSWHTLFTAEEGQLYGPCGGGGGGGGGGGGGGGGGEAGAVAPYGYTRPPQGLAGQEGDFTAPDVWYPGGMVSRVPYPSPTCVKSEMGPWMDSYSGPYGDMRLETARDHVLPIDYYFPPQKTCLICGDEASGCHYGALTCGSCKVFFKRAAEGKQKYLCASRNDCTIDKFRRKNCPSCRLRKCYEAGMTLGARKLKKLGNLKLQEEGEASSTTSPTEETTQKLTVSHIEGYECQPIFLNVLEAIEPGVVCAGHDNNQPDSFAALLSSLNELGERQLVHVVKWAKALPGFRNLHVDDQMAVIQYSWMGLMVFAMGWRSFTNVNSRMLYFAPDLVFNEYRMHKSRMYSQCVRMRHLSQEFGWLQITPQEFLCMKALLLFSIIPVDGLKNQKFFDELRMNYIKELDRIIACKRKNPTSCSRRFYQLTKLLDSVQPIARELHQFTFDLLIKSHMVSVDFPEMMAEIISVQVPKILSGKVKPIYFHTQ
# How it was run: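 Radioligand binding to chimpanzee AR expressed in Sf9/Sf21 cells, cell-free, measured 72 h after dosing by lysate-based scintillation counting. Loss of signal vs DMSO; initial duplicate screen at 25 uM, actives retested in concentration series.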
# [15] = biological target: bovine Gamma-Aminobutyric Acid Type A Receptor BDZ, alpha 5 site (GABARa5), GABRA5 (gene 523515) (UniProt Q08E50); experiment: NVS_LGIC_bGABARa5: NovaScreen (NVS) Ligand-Gated Ion Channel Assay for bovine Gamma-Aminobutyric Acid Type A Receptor BDZ, alpha 5 site (GABARa5) (AID 2283323)
# How it was run: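 Tested first in duplicate at a single 25 uM, with hits re-run in concentration series to a 50 uM maximum. Bovine hippocampal membranes; specific radioligand displacement measured by filter scintillation counting 1 hr post-dose.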
# [16] = biological target: bovine Estrogen Receptor (ER), ESR1 (gene 407238) (UniProt P49884); experiment: NVS_NR_bER: NovaScreen (NVS) Nuclear Receptor Binding Assay for bovine Estrogen Receptor (ER) (AID 2283345);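 further: actives lower the bound radioligand count which means they displace the ER ligand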
# How it was run: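 Displacement of a radioligand from estrogen receptor in bovine uterine membrane preparations; scintillation signal taken at 18 hours, DMSO as baseline. Single-concentration duplicates (25 uM) preceded concentration-response follow-up of actives.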
# NCBI gene 100848466 = experiment: NVS_NR_bPR: NovaScreen (NVS) Nuclear Receptor Binding Assay for bovine Progextron Receptor (PR) (AID 2283343);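 further: actives lower bound radioligand signal below DMSO meaning displacement of the label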
# How it was run: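 Scintillation counts of bound radioligand were read 18 hours after chemical addition to membranes extracted from bovine uterus. Displacement was scored as loss of signal relative to DMSO controls. Screening began at 25 uM in duplicate.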
compound,measurement,setting,value
CC(=O)N(C)C,outcome,[1],inactive
same,outcome,[2],inactive
same,outcome,[3],inactive
same,outcome,[4],inactive
C=C1CC/C=C(\C)CC[C@@H]2[C@@H]1CC2(C)C,outcome,[5],inactive
CC12CCC(C1)C(C)(C)C2O (stereo unspecified),outcome,[1],inactive
same,outcome,[6],inactive
same,outcome,[2],inactive
same,outcome,[3],inactive
same,outcome,[7],inactive
NC(=O)c1c(Cl)cccc1Cl,AC50,[8],3.59 µM (active)
same,outcome,[9],inactive
OCC=Cc1ccccc1,outcome,[1],inactive
same,outcome,[2],inactive
same,outcome,[3],inactive
same,outcome,[7],inactive
CCO[Si](CC)(OCC)OCC,outcome,[1],inactive
same,outcome,[2],inactive
same,outcome,[3],inactive
same,outcome,[7],inactive
same,outcome,[4],inactive
CCC(C)(C)C1CCC(OC)CC1 (stereo unspecified),outcome,[1],inactive
same,outcome,[2],inactive
same,outcome,[3],inactive
same,outcome,[7],inactive
CN1CCc2cccc3c2[C@H]1Cc1ccc(O)c(O)c1-3,AC50,[8],1.83 µM (active)
same,AC50,[6],20 nM (active)
same,outcome,[2],inactive
same,outcome,[3],inactive
c1coc(CNc2ncnc3nc[nH]c23)c1,outcome,[1],inactive
same,outcome,[2],inactive
same,outcome,[3],inactive
CCCCCCCCOS(=O)(=O)O,outcome,[1],inactive
same,outcome,[2],inactive
same,outcome,[3],inactive
CC/C(=C(\c1ccccc1)c1ccc(OCCN(C)C)cc1)c1ccccc1,outcome,[10],inactive
same,AC50,[11],1.56 µM (active)
same,AC50,[5],938 nM (active) and 874 nM (active)
same,outcome,[12],inactive
same,AC50,[13],4.7 µM (active) and 1.19 µM (active)
same,AC50,[14],19.4 µM (active)
same,outcome,[14],inactive
CC(=O)c1ccc2ccccc2c1,outcome,[1],inactive
same,outcome,[2],inactive
same,outcome,[3],inactive
same,outcome,[7],inactive
CCCCCCCCCCCCS,AC50,[1],929 nM (active)
same,outcome,[2],inactive
same,outcome,[3],inactive
same,outcome,[7],inactive
O=S(=O)(O)c1cc(S(=O)(=O)O)c2c(N=Nc3ccccc3)c(O)ccc2c1,outcome,[1],inactive
same,outcome,[2],inactive
same,outcome,[3],inactive
same,outcome,[7],inactive
COc1cc(OC)c2ccc(=O)oc2c1,AC50,[8],12.1 µM (active)
same,AC50,[9],157 nM (active)
same,outcome,[2],inactive
same,outcome,[3],inactive
same,outcome,[7],inactive
same,outcome,[4],inactive
C=C(C)C(N)=O,outcome,[15],inactive
same,outcome,[2],inactive
same,outcome,[3],inactive
C=CC(=O)OCC(CO)(COC(=O)C=C)COC(=O)C=C,AC50,[8],11 µM (active)
same,outcome,[16],inactive
same,outcome,[6],inactive
C#C[C@]1(O)CC[C@H]2[C@@H]3CCc4cc(O)ccc4[C@H]3CC[C@@]21C,AC50,[10],20.5 µM (active)
same,outcome,[11],inactive
same,AC50,[8],2.52 µM (active) and 13.7 µM (active) and 11.4 µM (active)
same,AC50,[9],4590 nM (active)
same,outcome,[9],inactive
same,AC50,NCBI gene 100848466,51 nM (active)
same,AC50,[14],966 nM (active) and 80.5 nM (active)
O=Cc1ccccc1O,outcome,[1],inactive
same,AC50,[2],92 µM (active)
same,outcome,[3],inactive
